Experimental data reported in the supplement of paper PMC6555819.

These sequences were tested on VDR:RXRa (NR concentration 270 nM, RXRa partner concentration 90 nM) (assay: PBM binding z-score (relative to random genomic background probes); higher = stronger binding; sequences stand for … in GC…GCGATTGACAGCGTAGAATGAAGG).
Description: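 Protein-binding microarray (Agilent 4x180K custom design, double-stranded 60-nt probes: 5' GC cap, 34-nt variable region, 24-nt constant primer region; full probe sequence given). Purified or IVT nuclear receptor:RXRα heterodimers (3:1 NR:RXRα, mostly 270:90 nM) or homodimers were incubated for 1 h in PBS with 2% milk and no ligand, then detected with Alexa488 antibodies. Fluorescence from o1-orientation probes (~5 replicates averaged) was converted to z-scores against 500 random hg19 background probes. Variable regions are seed direct-repeat (DR0–DR5) sites, all their single-nucleotide variants and half-site ablations.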

Row | Sequence | PBM binding z-score
1 | TCTTGTCGATCAGCAGGTTAAGAAAGCTGGCCAA | 0.358
2 | TTACCAACGTGAGCTGAGGTCGTTGATCCAACTC | 1.21
3 | TCTTGTAGATCAATAGGAGGTTAAGAAAGATCGA | 0.721
4 | ATCTTTAGGTAACCAAGTTCAGTGAATGCCGAAC | 4.36
5 | TGAGTGAGGTTATAAGATCAGGGAACGTTGCAAA | 0.806
6 | CAACCTAGGTCAAGAGGTCAAAGTCCGCTTCCCG | 6.21
7 | GCTTACGGGTCAATGGTTATAGCATGAATAGAAT | 2.99
8 | TCATATAGGTAAATGCCAGGTGAAAGTCCGATCT | 1.12
9 | CCTACCGGGCCAAAAAGGTCATTGATGCCGATAA | 5.13
10 | TTACCAAGGTGAGCTGAGGTCGTTGATCCAACTC | 4.19
11 | CCTACTGGGCCATCAGGTCCTTGATATCAACGTT | -0.0448
12 | GCATATAGGTAATACAAGGTGAAAGTCCGATTGT | 0.299
13 | GATACAGGGTCTAGGCCAGAGTACGCGTATTGAT | -0.508
14 | GTACCAAGGTGAACAGGTCGTTGATGAGTAGGCG | 1.15
15 | AGAGACAGGTGATGAAGGTAACTCAGGCTATCAT | 0.424
16 | GATACAGCGTCAGCTAGAGGCCAGAGTATGGAAA | -0.922
17 | ATATGTAGGTTGCATCCGGGTCATTCAGGCTATG | 3.47
18 | CTCGAAAGGTAGTGCTCAGGTGAGTATACCAAAC | -0.361
19 | TTACCAAGGTTAAGGTCGTTGATCCCTCTGTAGA | 3.3
20 | TTACCAAGGTAAGCTGAGGTCGTTGATCCAACTC | 2.84

Row | Sequence | PBM binding z-score
21 | ACTATTAGTTGACTTAGGGCGACCGATACGACGC | 0.175
22 | CGTCCAAGGTCAAGGTCAGGGAAAGAGACTCGAA | 4.97
23 | TAGCCTAGGCCATGCGGGCCAGTATAGTGTCGGC | -1.04
24 | GCTCGGAGGACAAGGTAAGAGCTTTGTCCGTAGA | -0.675
25 | CTAACAAGGTGAACAAGGTCGTTGATTACTATTC | 6.27
26 | CGTCCAATGTCATAGGAGGTCAGTGAAGACAGAT | 3.45
27 | TCATATAGCTAAAGGTGAAAGTCGAACGATATGA | 0.865
28 | TCAGACAGGTGAAGGTAGCTCAGGTACGCAGTCG | 0.353
29 | AGTCAAAGTTCTCTAGGTAACGTAAGATTCAGCT | -0.0211
30 | TGATATAGGTAAATGCTAGGTGAAAGTCCGATCT | 0.142
31 | ATCTCTAGGTAAACTTCAGTGAAAGATCGATAGA | 0.36
32 | AGAACGAGGGCAATGAGTTGATAGCTCGGGTGGC | 4.8
33 | ATACGTAGGTTAAGGGTCATTCAGGTTGGTTCGC | 5.82
34 | CGTCCAAGGTCAGAGAGGTGAGTGAATGCCGAGT | 4.78
35 | GGAACGAGGGCAAAGTTGATTGCATCTGTCGACG | 1.34
36 | ATCTCTAGGTAAAGTTCAGTAAAAGATCGATAGA | 1.65
37 | ATACCAAGGTGATCGTGAGGTTGTTGATACTAAC | 0.679
38 | TCATATAGGTACAAGGTGAAAGTCGGTGTGGTAA | 1.22
39 | CGTCAACGTTCAAGGTAACGTAACAGAAAGCAGC | -0.14
40 | CCTAGTTGGTCAAGGTGACACACGCTATAGGTAC | 0.694
